# Assay results published in PubChem BioAssay AID1159580 (chemical genetic matrix, 2015).
# The campaign covered roughly 5,500 compounds. About 2,000 (36%) were called active. Roughly 18% stayed inconclusive and do not appear here. The list shows a part of the results. Values without a mark were called inactive. Cut-off read from the data, not from the text of the source: active = normalized growth mostly below about 0.91 (no sharp cut-off); inconclusive = no clear call, values can overlap the other calls; inactive = mostly above about 0.92.
# Test: chemical genetic growth profiling, strain panel (AID 1159580);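 note: tested at 20 µM; growth read once vehicle control cultures reached saturation at 30 °C; 1 = growth at the plate median or of vehicle wells; lower values mean less growth of the strain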
# Conditions: growth OD
smiles,measurement,setting,value
Cc1cccc(N(C)C(=S)Oc2ccc3ccccc3c2)c1,normalized growth,"S. cerevisiae deletion strains, locus YJR075W, strain HOC1, active compounds read low",0.971
same,normalized growth,"S. cerevisiae deletion strains, locus YKL009W, strain mrt4, active compounds read low",0.99
same,normalized growth,"S. cerevisiae deletion strains, locus YKL068W, active compounds read low",0.981
same,normalized growth,"S. cerevisiae deletion strains, locus YKL085W, strain MDH1 (second series), active compounds read low",0.979
same,normalized growth,"S. cerevisiae deletion strains, locus YKL085W, strain MDH1, active compounds read low",0.979
same,normalized growth,"S. cerevisiae deletion strains, locus YKL160W, strain elf1, active compounds read low",0.947
same,normalized growth,"S. cerevisiae deletion strains, locus YKL190W, strain CNB1, active compounds read low",0.983
same,normalized growth,"S. cerevisiae deletion strains, locus YKR001C, strain vps1, active compounds read low",1.01
same,normalized growth,"S. cerevisiae deletion strains, locus YKR026C, strain gcn3, active compounds read low",1
same,normalized growth,"S. cerevisiae deletion strains, locus YKR091W, strain srl3, active compounds read low",0.993
same,normalized growth,"S. cerevisiae deletion strains, locus YLL001W, strain dnm1, active compounds read low",0.994
same,normalized growth,"S. cerevisiae deletion strains, locus YLL026W, active compounds read low",0.985
same,normalized growth,"S. cerevisiae deletion strains, locus YLL041C, strain sdh2, active compounds read low",0.987
same,normalized growth,"S. cerevisiae deletion strains, locus YLR027C, strain aat2, active compounds read low",0.99
same,normalized growth,"S. cerevisiae deletion strains, locus YLR039C, strain RIC1, active compounds read low",1.46 [resistant] (active)
same,normalized growth,"S. cerevisiae deletion strains, locus YLR058C, strain SHM2, active compounds read low",0.972
same,normalized growth,"S. cerevisiae deletion strains, locus YLR102C, strain apc9, active compounds read low",0.979
same,normalized growth,"S. cerevisiae deletion strains, locus YLR113W, strain HOG1, active compounds read low",0.91
same,normalized growth,"S. cerevisiae deletion strains, locus YLR221C, strain rsa3, active compounds read low",1.02
same,normalized growth,"S. cerevisiae deletion strains, locus YLR258W, strain gsy2, active compounds read low",0.974
same,normalized growth,"S. cerevisiae deletion strains, locus YLR262C, strain YPT6 (second series), active compounds read low",1.13
same,normalized growth,"S. cerevisiae deletion strains, locus YLR262C, strain YPT6, active compounds read low",1.48 [resistant] (active)
same,normalized growth,"S. cerevisiae deletion strains, locus YLR268W, strain sec22, active compounds read low",0.971
same,normalized growth,"S. cerevisiae deletion strains, locus YLR320W, strain mms22, active compounds read low",0.98
same,normalized growth,"S. cerevisiae deletion strains, locus YLR330W, strain CHS5, active compounds read low",0.984
same,normalized growth,"S. cerevisiae deletion strains, locus YLR342W, strain FKS1 (second series), active compounds read low",0.995
same,normalized growth,"S. cerevisiae deletion strains, locus YLR342W, strain FKS1, active compounds read low",1.01
same,normalized growth,"S. cerevisiae deletion strains, locus YLR357W, strain rsc2, active compounds read low",0.999
same,normalized growth,"S. cerevisiae deletion strains, locus YLR370C, strain arc18, active compounds read low",1.01
same,normalized growth,"S. cerevisiae deletion strains, locus YLR371W, strain rom2, active compounds read low",0.947
same,normalized growth,"S. cerevisiae deletion strains, locus YLR384C, strain iki3, active compounds read low",0.995
same,normalized growth,"S. cerevisiae deletion strains, locus YLR418C, strain cdc73, active compounds read low",0.904
same,normalized growth,"S. cerevisiae deletion strains, locus YML016C, strain PPZ1, active compounds read low",0.998
same,normalized growth,"S. cerevisiae deletion strains, locus YML032C, strain rad52, active compounds read low",0.991
same,normalized growth,"S. cerevisiae deletion strains, locus YML120C, strain ndi1, active compounds read low",1
same,normalized growth,"S. cerevisiae deletion strains, locus YML124C, strain tub3, active compounds read low",0.969
same,normalized growth,"S. cerevisiae deletion strains, locus YMR058W, strain fet3, active compounds read low",0.994
same,normalized growth,"S. cerevisiae deletion strains, locus YMR078C, strain ctf18, active compounds read low",0.965
same,normalized growth,"S. cerevisiae deletion strains, locus YMR125W, strain sto1, active compounds read low",0.988
same,normalized growth,"S. cerevisiae deletion strains, locus YMR129W, active compounds read low",0.991
same,normalized growth,"S. cerevisiae deletion strains, locus YMR205C, strain PFK2, active compounds read low",0.952
same,normalized growth,"S. cerevisiae deletion strains, locus YMR223W, strain ubp8, active compounds read low",0.955
same,normalized growth,"S. cerevisiae deletion strains, locus YMR231W, strain pep5, active compounds read low",1.03
same,normalized growth,"S. cerevisiae deletion strains, locus YMR263W, strain SAP30, active compounds read low",0.958
same,normalized growth,"S. cerevisiae deletion strains, locus YMR307W, strain GAS1, active compounds read low",0.981
same,normalized growth,"S. cerevisiae deletion strains, locus YNL067W, strain RPL9B, active compounds read low",0.989
same,normalized growth,"S. cerevisiae deletion strains, locus YNL071W, strain lat1, active compounds read low",1.01
same,normalized growth,"S. cerevisiae deletion strains, locus YNL183C, strain NPR1, active compounds read low",0.907
same,normalized growth,"S. cerevisiae deletion strains, locus YNL209W, strain ssb2, active compounds read low",0.999
same,normalized growth,"S. cerevisiae deletion strains, locus YNL233W, strain BNI4, active compounds read low",0.985
same,normalized growth,"S. cerevisiae deletion strains, locus YNL248C, strain rpa49, active compounds read low",0.998
same,normalized growth,"S. cerevisiae deletion strains, locus YNL250W, strain rad50, active compounds read low",0.977
same,normalized growth,"S. cerevisiae deletion strains, locus YNL271C, strain bni1, active compounds read low",1
same,normalized growth,"S. cerevisiae deletion strains, locus YNL298W, strain CLA4, active compounds read low",0.99
same,normalized growth,"S. cerevisiae deletion strains, locus YNL307C, strain MCK1, active compounds read low",0.98
same,normalized growth,"S. cerevisiae deletion strains, locus YNL322C, strain KRE1 (second series), active compounds read low",1
same,normalized growth,"S. cerevisiae deletion strains, locus YNL322C, strain KRE1, active compounds read low",0.982
same,normalized growth,"S. cerevisiae deletion strains, locus YNR049C, strain mso1, active compounds read low",0.999
same,normalized growth,"S. cerevisiae deletion strains, locus YNR052C, strain pop2, active compounds read low",0.986
same,normalized growth,"S. cerevisiae deletion strains, locus YOL006C, strain TOP1, active compounds read low",0.828
same,normalized growth,"S. cerevisiae deletion strains, locus YOL012C, strain htz1",0.985
same,normalized growth,"S. cerevisiae deletion strains, locus YOL147C, strain pex11, active compounds read low",0.982
same,normalized growth,"S. cerevisiae deletion strains, locus YOR001W, strain rrp6, active compounds read low",1
same,normalized growth,"S. cerevisiae deletion strains, locus YOR061W, strain CKA2, active compounds read low",0.966
same,normalized growth,"S. cerevisiae deletion strains, locus YOR069W, strain VPS5, active compounds read low",0.988
same,normalized growth,"S. cerevisiae deletion strains, locus YOR070C, strain gyp1, active compounds read low",0.992
same,normalized growth,"S. cerevisiae deletion strains, locus YOR080W, strain dia2, active compounds read low",0.981
same,normalized growth,"S. cerevisiae deletion strains, locus YOR083W, strain WHI5, active compounds read low",0.947
same,normalized growth,"S. cerevisiae deletion strains, locus YOR106W, strain vam3, active compounds read low",0.968
same,normalized growth,"S. cerevisiae deletion strains, locus YOR136W, strain idh2, active compounds read low",0.978
same,normalized growth,"S. cerevisiae deletion strains, locus YOR144C, strain elg1, active compounds read low",0.971
same,normalized growth,"S. cerevisiae deletion strains, locus YOR184W, strain ser1, active compounds read low",0.897
same,normalized growth,"S. cerevisiae deletion strains, locus YOR231W, strain MKK1, active compounds read low",0.945
same,normalized growth,"S. cerevisiae deletion strains, locus YOR265W, strain rbl2, active compounds read low",0.969
same,normalized growth,"S. cerevisiae deletion strains, locus YOR270C, strain vph1, active compounds read low",0.942
same,normalized growth,"S. cerevisiae deletion strains, locus YOR290C, strain snf2, active compounds read low",0.999
same,normalized growth,"S. cerevisiae deletion strains, locus YOR316C, strain cot1, active compounds read low",0.975
same,normalized growth,"S. cerevisiae deletion strains, locus YPL051W, strain arl3, active compounds read low",0.988
same,normalized growth,"S. cerevisiae deletion strains, locus YPL055C, strain LGE1, active compounds read low",0.922
same,normalized growth,"S. cerevisiae deletion strains, locus YPL078C, strain atp4, active compounds read low",0.953
same,normalized growth,"S. cerevisiae deletion strains, locus YPL106C, strain sse1, active compounds read low",0.941
same,normalized growth,"S. cerevisiae deletion strains, locus YPL240C, strain hsp82, active compounds read low",0.99
same,normalized growth,"S. cerevisiae deletion strains, locus YPL256C, strain CLN2, active compounds read low",0.931
same,normalized growth,"S. cerevisiae deletion strains, locus YPR119W, strain clb2, active compounds read low",0.963
same,normalized growth,"S. cerevisiae deletion strains, locus YPR141C, strain kar3, active compounds read low",0.973
same,normalized growth,"S. cerevisiae deletion strains, locus YPR163C, strain tif3, active compounds read low",0.976
same,normalized growth,"S. cerevisiae deletion strains, locus YPR167C, strain met16, active compounds read low",0.973
same,normalized growth,"S. cerevisiae deletion strains, strain wtn01, active compounds read low",0.994
same,normalized growth,"S. cerevisiae strains, strain wild type, active compounds read low",1.01
